This is a sample that favours compounds with a hit; in the whole collection about 8.1% have one here.
PD-1 reverse act: reversal of PD-1 mediated T-cell inhibition. primary human CD4 T cells, PD-L1 beads, CellTiter-Glo 96 h. activation, % (concentration not given with the values). 29,000 tested, under 10 active; call rule not given here;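 note: 0% = median vehicle wells and 100% = positive control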
Hedgehog inh: Sonic Hedgehog pathway inhibition; Shh-LIGHT2 Gli-luciferase reporter, 30 h; inhibition, % (test concentration not listed); hit rate 2.1% among 22,000; AID 2313;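 active = mean inhibition across valid replicates above about 65%, limit read from the data; inconclusive = mean under the limit, yet half or more replicates past it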;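 note: pathway switched on by Shh-conditioned medium diluted 1 in 25 in low serum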
NOMO-1 viab: STK33 inhibitor candidate reducing NOMO-1 cell viability. AID 2330. hit rate 7.5% among 37,000. inhibition, % (test concentration not listed). NOMO-1 AML viability, CellTiter-Glo luminescence, 72 h; in the data active = inhibition above about 80%; inconclusive = no clear call, values can overlap the other calls
MITF inhib: blocks MITF activity; inhibition, % (test concentration not listed); hit rate 0.28% among 37,000; TRPM1 promoter luciferase, luminescence, 24 h; in the data active = inhibition above about 85%; inconclusive = no clear call, values can overlap the other calls; inactive = below about 68%;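 note: human melanocyte line stably carrying TRPM1 promoter luciferase reporter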
* marks the source's active call; other numbers are inactive results; ? = inconclusive; . = no result given.

SMILES	PD-1 reverse act	Hedgehog inh	NOMO-1 viab	MITF inhib
O=C1Cc2c([nH]c3ccc([N+](=O)[O-])cc23)-c2ccccc2N1	-14	-423	99*	-2
Oc1c(C(Nc2ccccn2)c2ccccn2)cc(Cl)c2cccnc12 (stereo not given)	.	.	112*	56
COc1cc(Cl)c(C(Nc2ccccn2)c2cc(Cl)c3cccnc3c2O)cc1OC (stereo not given)	.	.	110*	63
Cc1ccc([N+](=O)[O-])cc1N(CC(=O)Nc1cccc(F)c1)S(C)(=O)=O	.	.	40	0
C[C@H](CO)N1C[C@H](C)[C@H](CN(C)Cc2ccc(C(=O)Nc3ccccc3N)cc2)Oc2ccc(NS(=O)(=O)c3ccc(F)cc3)cc2CC1=O	-2	.	140*	31
C[C@@H]1CN([C@H](C)CO)C(=O)Cc2cc(NC(=O)Nc3cccc4ccccc34)ccc2O[C@@H]1CN(C)Cc1ccc(Oc2ccccc2)cc1	-5	35	111*	14
COc1ccc(CN(C)C[C@H]2Oc3ccc(NC(=O)Nc4ccccc4)cc3C(=O)N([C@@H](C)CO)C[C@H]2C)cc1	1	9	25	-3
COc1ccc(CN(C)C[C@H]2Oc3c(NC(=O)C4CCCCC4)cccc3C(=O)N([C@H](C)CO)C[C@H]2C)cc1	0	-4	20	-4
COc1ccc([N+](=O)[O-])cc1NC(=O)COc1ccc(Br)cc1Cl	.	.	11	9
O=c1[nH]c(=O)n(C2C[C@H](O)[C@@H](CO)O2)cc1C(F)(F)F (stereo not given in full)	.	-17	108*	1
O=C1c2ccccc2-c2c(NCCc3ccccc3)c(=O)[nH]c3cccc1c23	-3	45	115*	31
CCOc1ccc(CCC(=O)O)cc1	-1	-5	4	1
O=C1N=C(c2cccc(O)c2)c2ccccc2Nc2ccccc21	2	86*	31	10
COc1ccc(CN(C)C[C@H]2Oc3ccc(NC(=O)Nc4ccc(C(F)(F)F)cc4)cc3C(=O)N([C@H](C)CO)C[C@@H]2C)cc1	-5	26	104*	-9
COC(=O)c1c(C)ncc2c1COC(C)OC2 (stereo not given)	0	-1	-12	25
C[C@@H]1CN([C@H](C)CO)C(=O)Cc2cc(NC(=O)Nc3ccc(F)cc3)ccc2O[C@@H]1CN(C)CC1CCCCC1	1	.	100*	-10
COC(=O)c1cccc(NC(=O)CN(c2ccc(I)cc2)S(C)(=O)=O)c1C	0	.	100*	-75
COc1ccc(NC(=O)CSc2nc3ccc([N+](=O)[O-])cc3[nH]2)cc1	.	.	28	16
CC1(C)CC(=O)C(C=NC(CO)(CO)CO)=C(O)C1	1	-7	21	2
C[C@H]1CN([C@@H](C)CO)C(=O)c2cc(NC(=O)Nc3ccc4c(c3)OCO4)ccc2O[C@@H]1CN(C)Cc1ccc(-c2ccccc2)cc1	0	9	112*	9
O=C(CSc1nnc(-c2ccco2)o1)c1ccc2c(c1)OCCO2	-1	.	16	-18
Cc1cc(C)c2c(c1C(=O)Nc1cccc(C(F)(F)F)c1)CC(C)(C)C2=O	0	86*	75	60
COc1cccc(-c2nn(-c3ccccc3)cc2C(=O)n2nnc3ccccc32)c1	-10	.	128*	48
Cc1nc(SCc2csc(C)n2)c2c3c(sc2n1)CCCC3	-4	.	10	-23
CS(=O)(=O)N(CC(=O)Nc1ccc(F)cc1)c1cccc2ccccc12	.	.	-3	1
SMILES	PD-1 reverse act	Hedgehog inh	NOMO-1 viab	MITF inhib
CCC(C)C(O)C(C)(O)/C=C/C1=CC2=C(Cl)C(=O)C(C)(O)C(OC(C)=O)C2CO1 (stereo not given)	-1	-11	120*	28
C[C@H]1CN([C@@H](C)CO)C(=O)c2cccc(NC(=O)CCCCCC(=O)Nc3ccccc3N)c2O[C@H]1CN(C)Cc1ccc(-c2ccccc2)cc1	2	.	122*	-8
Cc1ccc(Cl)cc1NC(=O)CSc1nnc(-c2ccccc2)n1-c1ccccc1	0	.	20	10
O=C(CSc1nc2[nH]ncc2c(=O)n1-c1ccccc1)Nc1ccc(F)c(Cl)c1	-5	.	51	61
CCCCC[C@@H](O)CC(=O)CCc1ccc(O)c(OC)c1	-2	-14	30	-11
CC(C)NC(=O)N(C)C[C@@H]1Oc2c(NC(=O)Nc3ccc(C(F)(F)F)cc3)cccc2C(=O)N([C@H](C)CO)C[C@@H]1C	-5	17	117*	27
C[C@H]1CN([C@@H](C)CO)C(=O)Cc2cc(NC(=O)CCCCCC(=O)Nc3ccccc3N)ccc2O[C@H]1CN(C)CC1CCCCC1	-1	.	138*	21
COc1ccc(OC(C)C(=O)Nc2ccncc2)cc1 (stereo not given)	.	.	20	3
N#Cc1ccccc1CSc1nnc(CN2CCOCC2)n1-c1ccccc1	1	.	-12	-11
Oc1c(C(Nc2ccccn2)c2cccc(F)c2)cc(Cl)c2cccnc12 (stereo not given)	.	.	113*	57
Cc1ccc(S(=O)(=O)Nc2ccccc2CNc2cnc3ccccc3c2)cc1	.	.	60	57
C[C@@H]1CN([C@@H](C)CO)C(=O)c2cc(NC(=O)Nc3ccc(C(F)(F)F)cc3)ccc2O[C@H]1CN(C)Cc1ccc(C(=O)Nc2ccccc2N)cc1	0	.	11	5
C=CC1(C)C[C@H](OC(=O)C(C)CO)[C@H]2C(=C)C(=O)O[C@@H]2C1C(=C)CO (stereo not given in full)	-8	32	115*	5
C[C@@H]1CN([C@@H](C)CO)C(=O)c2cc(NC(=O)Nc3ccc(F)cc3)ccc2O[C@@H]1CN(C)Cc1ccc2c(c1)OCO2	1	44	19	-2
CCOC(=O)c1c(NC(=O)COc2ccccc2Cl)sc2c1CCCC2	0	.	9	-5
COc1ccc(-c2coc3cc(O)ccc3c2=O)c(OC)c1	.	80*	-2	-6
COc1ccc(CN(C)C[C@H]2Oc3ccc(NS(=O)(=O)c4ccc(OC)cc4)cc3C(=O)N([C@H](C)CO)C[C@@H]2C)cc1	.	6	14	-2
C[C@@H]1CN([C@H](C)CO)C(=O)c2cccc(NC(=O)Nc3ccc4c(c3)OCO4)c2O[C@@H]1CN(C)Cc1ccc2c(c1)OCO2	.	-34	10	-20
O=C(CSc1nnc(-c2ccncc2)o1)Nc1cccc(C(F)(F)F)c1	.	.	6	-25
COc1ccc([N+](=O)[O-])cc1NC(=O)COc1ccc(C(C)(C)C)cc1Br	0	.	14	89*
COc1ccc(CN(C)C[C@H]2Oc3ccc(NC(=O)Nc4ccc(OC)cc4)cc3C(=O)N([C@@H](C)CO)C[C@H]2C)cc1	0	-7	29	-3

High-throughput results from PubChem BioAssay.
